What is called Inhibition is the drop in the measured response relative to a control, in per cent.

The test system of one experiment is Staphylococcus aureus. The conditions noted are these: Concentration 32 ug.mL-1;; ASSAY_TEST Inhibition of Bacterial Growth; detection method Absorption (OD600); MEDIA CAMHB; plate type 384well; NBS; CORNING #3640; time 18 hr.
For another experiment, the system named is Escherichia coli. To be noted: Concentration 32 ug.mL-1;; ASSAY_TEST Inhibition of Bacterial Growth; detection method Absorption (OD600); MEDIA CAMHB; plate type 384well; NBS; CORNING #3640; time 18 hr.

Measured potencies and affinities stand elsewhere.

`Cc1ccc(Sc2nccn3c(=O)n(CC(=O)Nc4ccc(F)c(Cl)c4)nc23)c(C)c1`: the Inhibition in the experiment with Staphylococcus aureus is reported as -12.28%; with Escherichia coli, -15.97%.

Turning to `O=S(=O)(c1ccc2nncn2c1)N(Cc1ccccc1F)c1ccc2c(c1)OCO2`, the Inhibition with Staphylococcus aureus is recorded as 12.13%; in the experiment with Escherichia coli, -4.11%.

In the case of `Cc1cc2nn(CC(=O)Nc3cc(F)ccc3F)c(=O)n2c(Nc2ccc(C)c(F)c2)n1`, the Inhibition in the experiment on Staphylococcus aureus is given as 0.88%; with Escherichia coli, -8.4%.

`Cc1nnc2c(=O)n(CC(=O)Nc3ccc(F)cc3)c3ccccc3n12`: the Inhibition in the experiment on Staphylococcus aureus stood at 15.51%; in the experiment with Escherichia coli, 1.65%.

Regarding `CCc1nnc2c(S(=O)(=O)N(Cc3cc(F)cc(F)c3)c3ccc(F)cc3)cccn12`, the values for the Inhibition with Staphylococcus aureus and in the experiment with Escherichia coli were -5.33% and -11.24%, respectively.

On to `Cc1ccccc1CSc1nnc2c(=O)n(-c3ccc(F)c(F)c3)ccn12`, for which the Inhibition with Staphylococcus aureus is reported as 12.28%; in the experiment with Escherichia coli it was -1.52%.

For `CC(C)Cn1c(=O)c2sccc2n2c(=O)n(CC(=O)NC(C)(C)C)nc12`, the Inhibition is -11.52% in the experiment on Staphylococcus aureus and -13.32% in the experiment on Escherichia coli.

Turning to `O=C(Cn1nc2c3sc(N4CCCC4)nc3ncn2c1=O)Nc1ccc(F)c(Cl)c1`, the figures for the Inhibition with Staphylococcus aureus and with Escherichia coli were 15.3% and 1.03%, respectively.

With `COC(=O)c1ccc(NC(=O)Cn2nc3c(Oc4ccccc4C)nccn3c2=O)cc1`, the results for the Inhibition in the experiment with Staphylococcus aureus and in the experiment with Escherichia coli were -13.52% and 1.22%, respectively.

On to `Cc1cc(C)cc(Nc2nc(C)cc3nn(CC(=O)Nc4ccc(Cl)cc4)c(=O)n23)c1`, for which the Inhibition in the experiment on Staphylococcus aureus is -9.56%; in the experiment on Escherichia coli it was 0.58%.

Regarding `CCCN(C)c1nccn2c(=O)n(CC(=O)Nc3ccc(OC)c(Cl)c3)nc12`, the Inhibition was 16.13% in the experiment with Staphylococcus aureus and -1.22% in the experiment on Escherichia coli.

With `COc1ccc(CNC(=O)Cn2nc3c4cc(-c5ccc(C)c(C)c5)nn4ccn3c2=O)cc1`, the Inhibition is reported as 6.21% in the experiment with Staphylococcus aureus and 2.95% in the experiment with Escherichia coli.

As to `Cc1cc2nn(CC(=O)Nc3cc(F)ccc3C)c(=O)n2c(Nc2ccc(F)c(C)c2)n1`, the Inhibition with Staphylococcus aureus was 9.03%; in the experiment on Escherichia coli it was -0.59%.

As for `CC1CCN(C(=O)Cn2nc3n(Cc4ccco4)c(=O)c4sccc4n3c2=O)CC1`, the Inhibition is 1.87% in the experiment on Staphylococcus aureus and -2.27% in the experiment on Escherichia coli.

As for `COC(=O)c1cccc(NC(=O)Cn2nc3c(Oc4ccccc4)nccn3c2=O)c1`, the Inhibition with Staphylococcus aureus was 3.03%; in the experiment on Escherichia coli, -4.6%.

In the case of `Cc1ccc(Sc2nccn3c(=O)n(CC(=O)Nc4ccccc4Br)nc23)c(C)c1`, the values for the Inhibition in the experiment on Staphylococcus aureus and in the experiment on Escherichia coli were -0.81% and -13.84%, respectively.

In the case of `Cn1c(=O)c2sccc2n2c(=O)n(Cc3ccc(Cl)cc3)nc12`, the Inhibition with Staphylococcus aureus was 3.13%; in the experiment with Escherichia coli it was -4.41%.

`COc1cccc(-n2ccn3c(SCC(=O)c4cccc(Cl)c4)nnc3c2=O)c1`: the Inhibition was -1.54% with Staphylococcus aureus and 0.66% in the experiment with Escherichia coli.

For `Cc1ccc(C)c(Cn2nc3n(CC(C)C)c(=O)c4sccc4n3c2=O)c1`, the Inhibition with Staphylococcus aureus was 12.61%; in the experiment on Escherichia coli, 1.72%.

In the case of `Cc1ccc(Nc2cc(C)n3c(=O)n(CCOc4ccc(F)cc4)nc3n2)cc1`, the Inhibition with Staphylococcus aureus is recorded as 8.99%; with Escherichia coli, -0.82%.

Regarding `CCc1nnc2c(SCC(=O)Nc3ccc(C)cc3Br)nc3ccccc3n12`, the Inhibition is given as 2.22% with Staphylococcus aureus and -2.07% with Escherichia coli.

`COc1cccc(-n2ccn3c(=O)n(Cc4ccc([N+](=O)[O-])cc4)nc3c2=O)c1`: the Inhibition in the experiment on Staphylococcus aureus is listed as 7.57%; in the experiment on Escherichia coli, -2.91%.

As to `CCc1nnc2c(=O)n(CC(=O)Nc3cccc(C#N)c3)c3ccccc3n12`, the Inhibition in the experiment on Staphylococcus aureus amounted to 13.48%; in the experiment with Escherichia coli, 1.69%.

For the compound `COc1ccc(N(Cc2cccc(Cl)c2)S(=O)(=O)c2ccc3nnc(C)n3c2)cc1`, the Inhibition in the experiment with Staphylococcus aureus is 13.9%; in the experiment with Escherichia coli it was 0.81%.

As for `COc1cccc(Oc2nccn3c(=O)n(CC(=O)NCc4ccccc4Cl)nc23)c1`, the Inhibition was 11.84% in the experiment on Staphylococcus aureus and 2.87% in the experiment with Escherichia coli.

As for `Cc1ccc(-c2cc3c4nn(CC(=O)N5CCN(c6ccc(F)cc6)CC5)c(=O)n4ccn3n2)cc1C`, the values for the Inhibition in the experiment with Staphylococcus aureus and in the experiment on Escherichia coli were 6.16% and 1.43%, respectively.

`CCCCNC(=O)Cn1nc2n(Cc3ccco3)c(=O)c3sccc3n2c1=O`: the Inhibition is listed as 2.23% with Staphylococcus aureus and -5.07% in the experiment with Escherichia coli.

With `O=c1c2sccc2n2c(=O)n(Cc3ccc(Br)cc3)nc2n1CCc1ccccc1`, the Inhibition in the experiment with Staphylococcus aureus was -9.4%; with Escherichia coli it was -11.48%.

For `CCOC(=O)c1ccc(NC(=O)Cn2nc3ccc(Sc4ccccc4)nn3c2=O)cc1`, the Inhibition in the experiment with Staphylococcus aureus was 9.67%; with Escherichia coli, -3.7%.

For `Cc1cccc(NC(=O)Cn2nc3nc(N4CCCCCC4)ccn3c2=O)c1C`, the Inhibition is reported as 7.24% in the experiment with Staphylococcus aureus and -2.03% in the experiment on Escherichia coli.

As for `Cc1ccc(-c2cc3c4nn(CC(=O)Nc5cc(Cl)ccc5C)c(=O)n4ccn3n2)cc1C`, the Inhibition in the experiment with Staphylococcus aureus was 2.42%; in the experiment on Escherichia coli it was -7.74%.

As to `Cc1cc(C)cc(Oc2nccn3c(=O)n(CC(=O)Nc4cccc(Cl)c4)nc23)c1`, the values for the Inhibition in the experiment on Staphylococcus aureus and with Escherichia coli were -12.18% and -3.44%, respectively.

Regarding `COc1ccc(N(Cc2ccc(F)cc2)S(=O)(=O)c2ccc3nncn3c2)cc1`, the Inhibition in the experiment on Staphylococcus aureus is -7.56%; with Escherichia coli, -2.8%.

On to `O=C(Cn1nc2c3cc(-c4ccc(F)cc4)nn3ccn2c1=O)Nc1ccccc1`, for which the Inhibition in the experiment with Staphylococcus aureus is on record as -11.01%; with Escherichia coli, -1.34%.

As to `Cc1nnc2c(S(=O)(=O)N(Cc3cccc(F)c3)c3cccc(F)c3)cccn12`, the Inhibition is reported as 18.57% with Staphylococcus aureus and 0.97% in the experiment with Escherichia coli.

These data come from ChEMBL document CHEMBL4513146, “CO-ADD screening of Karazin Kharkiv National University (Ukraine) compounds”.
